Data taken from PubChem BioAssay (NCI).
Several values for one entry are separate records, joined by “and”; a condition that tells them apart may be missing. Identical values can stand only once. This is part of a sample that, as a whole, favours compounds with a hit. Of some 83,000 tested, about 20% had one in any assay.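 A percent growth of 40 corresponds to 60% growth inhibition; 0 means no net growth; -100 means all cells died. Active threshold: below 10.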 Values without a mark were called inactive. Activity calls are given as the source filed them.

System: HL-60(TB) leukemia
Assay: NCI-60 one-dose screen, 48 h (100 = growth as untreated, 0 = no growth, -100 = all killed)
Details: 10 µM unless noted

| SMILES | growth |
| --- | --- |
| O=C(OCc1ccc2c(Cl)cc(Cl)c(O)c2n1)N1CCN(C(=O)c2cc3cc(F)ccc3[nH]2)CC1 | -49.4% (active) |
| O=S(=O)(c1ccc(NC(=S)NC23CC4CC(CC(C4)C2)C3)cc1)N1CCCCC1 | -29.2% (active) |
| CC(C)Sc1ncnc2nc[nH]c12 | 95% |
| CC1(C)CC[C@]2(C(=O)NCCNCCN)CC[C@]3(C)C(=CC[C@@H]4[C@@]5(C)CCC(=O)C(C)(C)[C@@H]5CC[C@]43C)[C@@H]2C1 | -52.9% (active) |
| CCCCCCCCCC(=O)Oc1ccc(/C(=C(/C)c2ccccc2)c2ccc(OCCN3CCCC3)cc2)cc1 | -30.4% (active) |
| CCN(CC)C(Cl)=Nc1ccc(Cl)cc1 | 99.3% |
| N/C(=N\c1nc2ccccc2s1)NC(=O)Nc1ccccc1Cl | -27.3% (active) |
| Cc1cs/c(=N\NC(=O)c2cc(-c3cc4ccccc4o3)nn2-c2ccccc2)n1-c1ccccc1 | 109% |
| COc1ccccc1NC(=O)N/C(N)=N/c1nc2ccccc2s1 | -27.1% (active) |
| Cc1ccc(S(=O)(=O)N2C/C(=C\c3cc(F)cc(F)c3)C(=O)/C(=C/c3cc(F)cc(F)c3)C2)cc1 | 10.9% |
| Cc1ccc(C(C(N)=O)C(C(N)=O)c2ccccc2)cc1 (stereo not drawn) | 84.7% |
| COc1ccc(C(=O)COc2ccc(/C=C3\Oc4ccc5ccccc5c4C3=O)cc2)cc1 | 87.3% |
| O=C(/C=C/c1cccc2ccccc12)Nc1ncc(Cc2ccccc2)s1 | -11% (active) |
| Cc1cc(C)nc(NS(=O)(=O)c2ccc(Nc3nc4nc(NCc5ccccc5)nc(-c5ccc(O)cc5)c4c(=O)[nH]3)cc2)n1 | 1.48% (active) |
| CC(=Nc1ccccc1)C1=C(O)C(Cc2ccc(O)cc2)NC1=O (stereo not drawn) | -51.5% (active) |
| CC(=O)NCC(=O)N1[C@@H]2CC[C@H]1c1ccc(Nc3ncc(C(F)(F)F)c(NC4CCC4)n3)cc12 | 11.8% [2.5 µM] |
| O=C(N/N=C/c1ccc(F)cc1)c1ccccc1Nc1cccc(C(F)(F)F)c1 | 88.1% |
| COc1cc(-c2nc(SCC(C)C)nc(Nc3cccc4ccccc34)c2C#N)cc(OC)c1OC | 79.1% |
| O=C(N/N=C/c1cccc(O)c1)c1ccc(C(F)(F)F)nc1Nc1cccc(C(F)(F)F)c1 | -30.4% (active) |

| SMILES | growth |
| --- | --- |
| Nc1n[nH]c(-c2cc(Cl)ccc2O)c1-c1ccccc1 | 69.8% |
| C#CC(=O)Nc1cccc2c1cc(C)n2-c1nc2c(c(NCc3ccccc3)n1)CCCC2 | -40.1% (active) |
| CCN(CC)CCn1c(=N)n(CC(O)c2ccc(Cl)c(Cl)c2)c2ccccc21 (stereo not drawn) | 71% |
| CCCCC1C(=O)N(c2ccccc2)N(c2ccccc2)C1=O | 102% |
| COc1ccc(-c2cc(-c3cc4ccccc4oc3=O)n(-c3ccccc3)n2)cc1 | 91.6% |
| O=C1C(=O)c2ccccc2C(O)=C1CCCc1ccc(C2CCCC2)cc1 | 20.6% |
| COc1cc(C2CC(c3cccc(Nc4ccnc5cc(Cl)ccc45)c3)=NN2C=O)cc(OC)c1OC (stereo not drawn) | -7.92% (active) |
| COc1cc([C@@H]2c3cc4c(cc3[C@H](O)[C@H]3COC[C@@H]23)OCO4)cc(OC)c1OC | 57.8% |
| COc1ccc(C(=O)c2no[n+]([O-])c2C(=O)c2ccc(OC)cc2)cc1 | -79.7% (active) |
| C=C1C(=O)O[C@H]2[C@H]1CC/C(COC(=O)NCc1ccc(Cn3c(=O)sn(CCI)c3=O)cc1)=C\CC[C@@]1(C)O[C@@H]21 | 0.649% (active) |
| O=C(CCl)N1CCCc2ccccc21 | 93.3% |
| COc1ccc(/C=C\c2nc3ccccc3s2)cc1OP(=O)(O)O | -1.37% (active) |
| CC(=O)c1cccc(NS(=O)(=O)c2ccc(C)cc2)c1 | 70.9% |
| CC1CN(c2oc(-c3ccccc3)nc2C#N)CC(C)O1 (stereo not drawn) | 101% |
| CCn1cc(C(=O)N/N=C/c2cccs2)c(=O)c2cc(F)c(N3CCNC(C)C3)c(F)c21 (stereo not drawn) | 105% |
| Brc1ccc(-n2cc(-c3nn[nH]n3)c(-c3cccs3)n2)cc1 | 104% |
| N/N=C(\C(=N\N)c1ccccc1)c1ccccc1 | 84.7% |
| O=C1OC2(c3ccccc31)c1ccc(O)c(O)c1Oc1c2ccc(O)c1O | 98.6% and 117% |
| Cc1[nH]n(C(=O)c2ccncc2)c(=O)c1N=Nc1ccc(F)c(Cl)c1 | 36.5% |
